sPLA2-III inh = human group III sPLA2 inhibitors, primary screen, biochemical, QFRET, BODIPY PC-A2 liposome substrate; QFRET BODIPY PC-A2 liposome hydrolysis, fluorescence; inhibition, % at 12.2 µM; hit rate 0.56% among 370,000;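 active means inhibition above mean plus 3 SD of compounds lying within the high and low control bounds, cut at about 19% in these data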;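 further: 0% = median of test compound wells and 100% = no enzyme DMSO wells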
Target sequence (Q9NZ20 whole entry, looked up): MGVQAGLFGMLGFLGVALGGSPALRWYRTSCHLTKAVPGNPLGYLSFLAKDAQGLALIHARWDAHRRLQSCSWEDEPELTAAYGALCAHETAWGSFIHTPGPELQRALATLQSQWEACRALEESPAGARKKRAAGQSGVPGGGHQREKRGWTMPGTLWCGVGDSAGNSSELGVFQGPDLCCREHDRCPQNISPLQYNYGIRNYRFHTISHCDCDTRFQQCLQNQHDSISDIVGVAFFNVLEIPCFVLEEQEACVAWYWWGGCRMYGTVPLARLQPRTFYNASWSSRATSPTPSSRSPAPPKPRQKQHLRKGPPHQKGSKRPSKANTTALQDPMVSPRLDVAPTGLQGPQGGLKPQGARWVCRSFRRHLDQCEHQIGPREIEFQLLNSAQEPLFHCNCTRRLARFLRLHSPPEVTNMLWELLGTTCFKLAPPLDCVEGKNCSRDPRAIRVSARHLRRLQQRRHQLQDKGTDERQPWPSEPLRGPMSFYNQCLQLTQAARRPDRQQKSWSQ
KLK7 zymogen act = proKLK7 zymogen activators, primary screen, biochemical, fluorescence intensity; purified proKLK7, EDANS-DABCYL substrate fluorescence; 100% is mature enzyme control, 0% vehicle; activation, % at 7 µM; hit rate 0.9% among 370,000;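 active means activation above the mean of all tested compounds plus 3 SD, computed per campaign excluding outliers beyond control limits, cut at about 13% in these data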
ADAM10 inh = human ADAM10 inhibitors, primary screen, biochemical, QFRET, HTS; Disintegrin and metalloproteinase domain-containing protein 10 (Homo sapiens), O14672; recombinant ADAM10, EDANS/DABCYL FRET peptide cleavage, 3 h; inhibition, % at 7 µM; hit rate 0.62% among 370,000;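 active means inhibition above a per-campaign cutoff equal to the mean of compounds falling between control-based bounds plus 3 SD, cut at about 20% in these data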;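 further: 0% = DMSO wells while the 100% control is not disclosed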
ADAM17 inh = ADAM17 inhibitors, primary screen, biochemical, QFRET | Disintegrin and metalloproteinase domain-containing protein 17 (Homo sapiens), P78536 | recombinant ADAM17, EDANS/DABCYL FRET peptide cleavage | inhibition, % at 6.95 µM | hit rate 0.83% among 370,000 | AID 720648, 2013;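 active means inhibition above the mean of compounds lying between control limits plus 3 SD, set per campaign, cut at about 8.5% in these data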;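 further: 0% = DMSO-only wells as the low control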
NRP1-CendR mod = modulators of CendR peptide binding to NRP-1, primary screen, biochemical, fluorescence polarization, uHTS. FAM-RPARPAR peptide binding to NRP-1. inhibition, % at 25 µM. hit rate 0.85% among 360,000. AID 602438, 2012;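 active means inhibition or corrected inhibition above about 18%, plus a signal ratio from 0.5 to 1.5, limit read from the data, passing the limit was not always enough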
ADAM10 confirm = human ADAM10 inhibitors, confirmation, biochemical, QFRET, triplicate. shares compounds with ADAM10 inh. ADAM10 QFRET peptide cleavage, EDANS fluorescence. inhibition, % at 6.95 µM. hit rate 1% among 2,100;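 active means inhibition above about 20% chosen separately for each screening run, limit read from the data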;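 further: 0% = DMSO wells and 100% = marimastat wells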
ADAM17 ctr = ADAM17 inhibitors, counter-screen for ADAM10 exosite inhibitor project, biochemical, QFRET, high throughput. inhibition, % at 6.95 µM. shares compounds with ADAM10 inh. ADAM17 QFRET peptide cleavage, EDANS fluorescence. hit rate 0.5% among 2,100;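 active means mean triplicate inhibition above the solvent-only control wells' mean plus 3 SD, cut at about 12% in these data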;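 further: 0% = DMSO wells and 100% = marimastat wells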
ADAM10 ctr = ADAM10 inhibitors, counter-screen for ADAM17 exosite inhibitor project, biochemical, FRET, human ADAM10; shares compounds with ADAM17 inh; recombinant ADAM10, EDANS/DABCYL FRET peptide cleavage, 3 h; inhibition, % at 6.95 µM; hit rate 47% among 2,900;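 active means mean inhibition over the triplicate runs exceeds the activity threshold set in the earlier primary screen, cut at about 20% in these data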;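 further: 0% = DMSO wells and 100% = marimastat wells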
ADAM17 confirm = ADAM17 inhibitors, hit retest, confirmation, biochemical, QFRET peptide cleavage; recombinant ADAM17, EDANS/DABCYL QFRET peptide cleavage; hit rate 65% among 2,900; inhibition, % at 6.95 µM; AID 743257, 2014; shares compounds with ADAM17 inh;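 active means mean inhibition across replicates above the hit cutoff set in the primary screen, cut at about 8.5% in these data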;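 further: 0% = DMSO wells and 100% = marimastat wells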
* hit, by the source's call. A selection: hits, their analogues and other compounds. The true share with any hit is near 3.4%.

Screening Cc1cc(O)c(-c2n[nH]c3c2C(c2cccc(O)c2)N(Cc2cccnc2)C3=O)cc1Cl (stereo not given) returned sPLA2-III inh -35, KLK7 zymogen act 0, ADAM10 inh 22*, ADAM17 inh 9.6*, NRP1-CendR mod 3, ADAM10 confirm 5, ADAM17 ctr 1, ADAM10 ctr 10 and ADAM17 confirm 8.
Cc1ccc(NC(=O)/C=C/c2cccc(C(F)(F)F)c2)cc1 was read as sPLA2-III inh 3, KLK7 zymogen act -1, ADAM10 inh 9, ADAM17 inh 4 and NRP1-CendR mod 0.
Cc1ccccc1N1CCN(CCCN2C(=O)CC(=C(c3ccccc3)c3ccccc3)C2=O)CC1 was read as sPLA2-III inh -20, KLK7 zymogen act 0, ADAM10 inh 5, ADAM17 inh 2 and NRP1-CendR mod -2.
Screening CC(=O)N1c2ccc(S(=O)(=O)N3CCC(C(=O)N4CCN(c5cc(Cl)ccc5C)CC4)CC3)cc2CC1C (stereo not given) returned sPLA2-III inh -12, KLK7 zymogen act 1, ADAM10 inh 23*, ADAM17 inh 18*, NRP1-CendR mod -3, ADAM10 confirm 7, ADAM17 ctr 1, ADAM10 ctr 30* and ADAM17 confirm 17*.
Screening CCCOc1ccc(NC(=O)CC2C(=O)N(Cc3ccccc3)C(=S)N2Cc2cccs2)cc1 (stereo not given) returned sPLA2-III inh -20, KLK7 zymogen act 0, ADAM10 inh 26*, ADAM17 inh 13*, NRP1-CendR mod 11, ADAM10 confirm 11, ADAM17 ctr 5, ADAM10 ctr 30* and ADAM17 confirm 16*.
For CC1Sc2ccccc2N(Cc2ccc(OC(F)(F)F)cc2)C1=O (stereo not given) the results were sPLA2-III inh 11, KLK7 zymogen act 0, ADAM10 inh -12, ADAM17 inh -3 and NRP1-CendR mod 5.
Screening O=C(Cn1nc(-c2ccccc2F)ccc1=O)Nc1ccc(S(=O)(=O)N2CCCCCC2)cc1 returned sPLA2-III inh -12, KLK7 zymogen act 0, ADAM10 inh 6, ADAM17 inh 1 and NRP1-CendR mod 4.
Screening O=C(/C=C/c1cccc(C(F)(F)F)c1)Nc1cccc(C(F)(F)F)c1 returned sPLA2-III inh -14, KLK7 zymogen act 1, ADAM10 inh 26*, ADAM17 inh 12*, NRP1-CendR mod -2, ADAM10 confirm 8, ADAM17 ctr 3, ADAM10 ctr 29* and ADAM17 confirm 17*.
CCN(CC)c1ccc(/C=N/NC(=O)c2ccco2)c(O)c1 was read as sPLA2-III inh -2, KLK7 zymogen act -20, ADAM10 inh -119, ADAM17 inh -38 and NRP1-CendR mod -58.
Screening O=C(O)c1ccccc1C(=O)c1ccc(Sc2ccc(Cl)cc2)c([N+](=O)[O-])c1 returned sPLA2-III inh -23, KLK7 zymogen act -1, ADAM10 inh 12, ADAM17 inh 2 and NRP1-CendR mod -28.
O=C(CN(c1cccc(Br)c1)S(=O)(=O)c1ccccc1)N/N=C/c1cc([N+](=O)[O-])ccc1O was read as sPLA2-III inh -23, KLK7 zymogen act 1, ADAM10 inh 27*, ADAM17 inh 16*, NRP1-CendR mod 50*, ADAM10 confirm 3, ADAM17 ctr 1, ADAM10 ctr 28* and ADAM17 confirm 17*.
C=CCC12C=C(OC)C(=O)C(C1=O)C(c1ccc(OC)cc1)C2C (stereo not given) was read as sPLA2-III inh -1, KLK7 zymogen act 0, ADAM10 inh -5 and ADAM17 inh 2.
`O=C(O)/C=C/C(=O)Nc1ccc(Oc2ccccc2)cc1` gave sPLA2-III inh 3, KLK7 zymogen act 0, ADAM10 inh -1, ADAM17 inh 0 and NRP1-CendR mod 1.
For CCn1c(COc2ccccc2)nnc1SCC(=O)Nc1ccc(S(=O)(=O)Nc2cc(C)nc(C)n2)cc1 the results were sPLA2-III inh -14, KLK7 zymogen act 0, ADAM10 inh 5 and ADAM17 inh 1.
`Cn1cnc([N+](=O)[O-])c1Nc1cccc(O)c1` gave sPLA2-III inh 0, KLK7 zymogen act 0, ADAM10 inh 0, ADAM17 inh -3 and NRP1-CendR mod 6.
Cc1ccc(-c2[nH]c3ccccc3c2SCCNC(=O)c2ccc(S(=O)(=O)N3CCOCC3)cc2)cc1 was read as sPLA2-III inh -13, KLK7 zymogen act -3, ADAM10 inh 24*, ADAM17 inh 11*, NRP1-CendR mod 0, ADAM10 confirm 7, ADAM17 ctr 2, ADAM10 ctr 27* and ADAM17 confirm 16*.
For CC1CCN(C(=O)c2[nH]cnc2C(=O)N[C@@H](Cc2ccccc2)C(=O)OC(C)(C)C)CC1 the results were sPLA2-III inh -14, KLK7 zymogen act 1, ADAM10 inh 4, ADAM17 inh -2 and NRP1-CendR mod 9.
COc1ccc(NS(=O)(=O)c2cccc(N/C(=N\S(=O)(=O)c3ccccc3)c3ccc(F)cc3)c2)cc1 was read as sPLA2-III inh -48, KLK7 zymogen act 0, ADAM10 inh 21*, ADAM17 inh 8.7*, NRP1-CendR mod 10, ADAM10 confirm 4, ADAM17 ctr 1, ADAM10 ctr 24* and ADAM17 confirm 15*.
`COc1ccc(NC(C)C(=O)N/N=C/c2ccccc2OCc2cccc(Br)c2)cc1` (stereo not given) gave sPLA2-III inh 13, KLK7 zymogen act 0, ADAM10 inh 21*, ADAM17 inh 8.8*, NRP1-CendR mod 2, ADAM10 confirm 11, ADAM17 ctr 3, ADAM10 ctr 48* and ADAM17 confirm 22*.

Compound activity as filed in PubChem BioAssay.
